In PubChem BioAssay (Tox21):
Results filed as inconclusive are left out. A call without a number means that no potency is given here. The source made the active and inactive calls. Calls follow the shape of the dose curve; as a rule, active = well fitted activation curve with a large enough effect in the repeat runs; inconclusive = weak or mixed curves; inactive = flat fitted curve, though single readings scatter.

Experiment: A CellTox Green Cytotoxicity Assay to monitor cytotoxicity in HepG2 cells - 16 hour (AID 1224876); also: nearly all actives have a fitted effect of over 45% in size
Settings: CellTox Green fluorescence; series mostly up to 76.8 µM
Source text: National Center for Advancing Translational Sciences [NCATS]
NIH Chemical Genomics Center [NCGC]
U.S. Environmental Protection Agency [EPA]
National Institutes of Environmental Health Sciences [NIEHS]
National Toxicology Program [NTP]
Cell-based models are critical for drug discovery. Determining the natural cytotoxic effects resulting from test compounds is an essential research activity. A CellTox Green Cytotoxicity Assay to monitor cytotoxicity in real time of continues cell culture during 40 hours of the compound treatment was used to screen Tox21 10K library compounds in HepG2 cells. CellTox Green Cytotoxicity Assay is a nonlytic, homogeneous, biofluorescent method to measure cytotoxicity in cell culture after experimental manipulation. The assay system uses a proprietary asymmetric cyanine dye that is excluded from viable cells but preferentially stains the dead cell's DNA. […] Viable cells produce no appreciable increases in fluorescence. Therefore, the fluorescence signal produced by the binding interaction with dead cell DNA is proportional to cytotoxicity.
The mixture of HepG2 cell suspension and reagents were dispensed at 600cells/6 ul/well in 1536-well tissue culture treated black solid bottom plates using a Multidrop dispenser. After the assay plates were incubated at a 37 C/5% CO2 incubator for 5 hours, 23 nL of compounds dissolved in DMSO, positive and negative controls was transferred to the assay plate by a pintool work station. The plates were incubated at 37 C for 40 hours. The fluorescence intensity were measured at 0h, 8h, 16h, 24h, 32h and 40h time points using ViewLux plate reader during compound treatment.
Potency is read from the fitted curve at half-maximal effect.

| SMILES | Potency |
| --- | --- |
| C[C@]12CC[C@H]3[C@@H](CCC4=CC(=O)CC[C@@]43C)[C@@H]1CC[C@@H]2O | inactive |
| O=c1[nH]c2ccccc2n1CCCN1CCC(n2c(=O)[nH]c3cc(Cl)ccc32)CC1 | inactive |
| CC[C@H]1C[C@@H]2C[C@H]3c4[nH]c5ccc(OC)cc5c4CCN(C2)[C@@H]13 | inactive |
| [Hg+2].[I-].[I-] | 12.3 µM (active) |
| COCC(=O)N(c1c(C)cccc1C)[C@H](C)C(=O)OC | inactive |
| C=CCOC(N)=O | inactive |
| C[CH2][Hg][N]1C(=O)C2C(C1=O)C1(Cl)C(Cl)=C(Cl)C2(Cl)C1(Cl)Cl (stereo not given) | 6.57 µM (active) |
| NNC(=O)c1ccccc1 | inactive |
| FC(F)(F)c1cccc(C2=CCN(CCc3ccc4ccccc4c3)CC2)c1 | inactive |
| CCCCCCCCCCCCCCCCCCn1cc[n+](C)c1 | 38.7 µM (active) |
| CCc1nn(C)c(C(=O)NCc2ccc(C(C)(C)C)cc2)c1Cl | inactive |
| Oc1ccc(C(c2ccc(O)cc2)(C(F)(F)F)C(F)(F)F)cc1 | 54.9 µM (active) |
| ClC1=C(Cl)[C@]2(Cl)[C@@H]3[C@@H]4C[C@@H]([C@H]5O[C@@H]45)[C@@H]3[C@@]1(Cl)C2(Cl)Cl | 54.9 µM (active) |
| O=C(CCl)C(Cl)Cl | inactive |
| CC(C)CC(C)(c1ccc(O)cc1)c1ccc(O)cc1 | 43.8 µM (active) |
| N#CCc1ccc(Cl)cc1 | inactive |
| C=CC(=O)OCCCCOC(=O)C=C | inactive |
| N#CCCO | inactive |
| CCC(C)(C)C(=O)OC1=C(c2ccc(Cl)cc2Cl)C(=O)OC12CCCCC2 | inactive |
| CC(C)CBr | inactive |

| SMILES | Potency |
| --- | --- |
| CCSC(C)CC1CC(=O)C(/C(CC)=N/OC/C=C/Cl)=C(O)C1 (stereo not given) | inactive |
| COC12CC[C@@]3(C[C@@H]1C(C)(O)C(C)(C)C)[C@H]1Cc4ccc(O)c5c4[C@@]3(CCN1CC1CC1)[C@H]2O5 (stereo not given in full) | 43.4 µM (active) |
| Clc1ccc(CSC(Cn2ccnc2)c2ccc(Cl)cc2Cl)cc1 (stereo not given) | inactive |
| O=C1C=CC(=O)c2ccccc21 | 13.8 µM (active) |
| Oc1cc(Cl)c(Cl)c(Cl)c1 | inactive |
| BrC(Br)Br | inactive |
| COP(=O)(CCC(=O)NCO)OC | inactive |
| CC(C)CCCCCCCOP(=O)(Oc1ccccc1)Oc1ccccc1 | inactive |
| Clc1ccc(-c2ccc(Cl)c(Cl)c2Cl)c(Cl)c1Cl | inactive |
| N#CC(Cl)Cl | inactive |
| C[C@@H](Oc1ccc(Cl)cc1Cl)C(=O)O | inactive |
| N#CCCC(Br)(C#N)CBr (stereo not given) | 43.6 µM (active) |
| ClC1=C(Cl)[C@]2(Cl)[C@@H]3[C@@H](Cl)[C@@H](Cl)C[C@@H]3[C@@]1(Cl)C2(Cl)Cl | inactive |
| COC(=O)N(C(=O)N1COC2(C(=O)OC)Cc3cc(Cl)ccc3C2=N1)c1ccc(OC(F)(F)F)cc1 (stereo not given) | inactive |
| Oc1c(Cl)c(Cl)cc(Cl)c1Cl | inactive |
| O=C(CCl)Nc1ccccc1 | inactive |
| CS(=O)(=O)c1ccc(C(=O)C2C(=O)CCCC2=O)c([N+](=O)[O-])c1 | 44.4 µM (active) |
| Cc1cc(C(F)(C(F)(F)F)C(F)(F)F)ccc1NC(=O)c1cccc(I)c1C(=O)NC(C)(C)CS(C)(=O)=O | inactive |
| CN(C)S(=O)(=O)N(SC(F)(Cl)Cl)c1ccccc1 | 12.3 µM (active) |
| COc1cc(N)c(Cl)cc1C(=O)NC1CN2CCC1CC2 (stereo not given) | inactive |
